One may read the AC50 as the concentration at which the activity in the assay is half-maximal.

The text below walks through data of PubChem BioAssay (EPA / NIEHS).

Read-out in one assay: CD38, CD38 (gene 952)
Kind of assay: BSK_SAg_CD38: BioMAP Diversity Plus: SAg Assay for CD38 Biomarker Activity (AID 2283087). The note with it: primary human HUVEC with PBMC; actives raise or lower the signal. The procedure, abridged:
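Fluorescence ELISA of cell-surface CD38 served as the read-out, with either increase or decrease fitted against DMSO controls. Cells were a human umbilical vein endothelium plus PBMC co-culture under SEB/TSST-1 stimulation, measured 24 h after dosing.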

Read-out in the next assay: CD40, CD40 (gene 958)
Kind of assay: BSK_SAg_CD40: BioMAP Diversity Plus: SAg Assay for CD40 Biomarker Activity (AID 2283088). The conditions noted are these: primary human HUVEC with PBMC; actives raise or lower the signal. The procedure, abridged:
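Fluorescence ELISA read-out of CD40 from umbilical vein endothelium plus peripheral blood mononuclear cells, sampled 24 h after dosing. Values come from bidirectional curve fitting with DMSO as baseline.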

Read-out in another assay: CD69, CD69 (gene 969)
Kind of assay: BSK_SAg_CD69: BioMAP Diversity Plus: SAg Assay for CD69 Biomarker Activity (AID 2283089).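 For AC50: cell surface CD69 protein quantified by ELISA with fluorescence detection.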 The note with it: primary human HUVEC with PBMC; actives raise or lower the signal. The procedure, abridged:
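Primary human vascular co-culture (umbilical vein endothelium with peripheral blood mononuclear cells) exposed to test chemical for 24 h. CD69 levels quantified by fluorescence ELISA; DMSO served as negative control for bidirectional fitting.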

Read-out in assay [1]: Monocyte Chemoattractant Protein-1 (MCP1), CCL2 (gene 6347)
Nature of the assay: BSK_SAg_MCP1: BioMAP Diversity Plus: SAg Assay for Monocyte Chemoattractant Protein-1 (MCP1) Biomarker Activity (AID 2283090). The note with it: primary human HUVEC with PBMC; actives raise or lower the signal. The procedure, abridged:
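MCP-1 levels in the endothelial–PBMC SAg co-culture were quantified by ELISA at 24 h post-dosing; both increases and decreases versus DMSO scored. Cytotoxicity monitored by SRB total protein in parallel cultures.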

Read-out in assay [2]: E-selectin (Homo sapiens) (UniProt P16581)
Kind of assay: BSK_SAg_Eselectin: BioMAP Diversity Plus: SAg Assay for Eselectin Biomarker Activity (AID 2283091). The note with it: primary human HUVEC with PBMC; actives raise or lower the signal. Put shortly: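 Primary human endothelial cells and peripheral blood mononuclear cells were co-cultured and exposed to chemical for 24 hours. E-selectin levels were then quantified by ELISA, with bidirectional curve fitting normalised to DMSO controls.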

Read-out in assay [3]: Monokine induced gamma interferon (MIG), CXCL9 (gene 4283)
Nature of the assay: BSK_SAg_MIG: BioMAP Diversity Plus: SAg Assay for Monokine induced gamma interferon (MIG) Biomarker Activity (AID 2283092). The note with it: primary human HUVEC with PBMC; actives raise or lower the signal. The procedure, abridged:
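Endothelial cells and PBMC were co-cultured, exposed to test chemicals, and sampled 24 h later. MIG was measured by ELISA, and responses were fitted in both directions relative to DMSO.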

Assay [4] can be described thus: BSK_SAg_PBMCCytotoxicity: PBMC Cytotoxicity Assessment in the BioMAP Diversity Plus: SAg Assay (AID 2283093).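 For AC50: PBMC superantigen activated with SEB plus TSST-1 one hour after compound addition.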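 Note: PBMC viability measured as Alamar Blue reduction fluorescence at 546/580 nm; fitted both ways against DMSO so a hit may be loss or gain of signal.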 The note with it: primary human HUVEC with PBMC. The procedure, abridged: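 HUVEC/PBMC co-culture; PBMC exposed to chemical 1 h before SEB and TSST-1 activation (20 ng/mL each), incubated 90 h, then Alamar Blue 6 h, fluorescence 546/580 nm. Bidirectional fit versus DMSO baseline.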

Read-out in assay [5]: Interleukin-8 (IL8), CXCL8 (gene 3576)
Nature of the assay: BSK_SAg_IL8: BioMAP Diversity Plus: SAg Assay for Interleukin-8 (IL8) Biomarker Activity (AID 2283094). The conditions noted are these: primary human HUVEC with PBMC; actives raise or lower the signal. Put shortly: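 In this co-culture of human umbilical vein endothelium with peripheral blood mononuclear cells, IL-8 is assayed by ELISA at 24 h. DMSO serves as baseline for bidirectional curve fitting.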

Assay [6] can be described thus: BSK_SAg_Proliferation: Cell Proliferation Assessment in the BioMAP Diversity Plus: SAg Assay (AID 2283095).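 Note: relative cell number as total protein by SRB absorbance in sub-confluent culture.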 The conditions noted are these: primary human HUVEC with PBMC. The procedure, abridged: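 Readout is SRB-stained protein (560 nm) in a primary human HUVEC and PBMC co-culture; sub-confluent cultures are read at 96 h. Activity is fitted bidirectionally using DMSO as baseline.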

Assay [7] can be described thus: BSK_SAg_SRB: Viability Assessment in the BioMAP Diversity Plus: SAg Assay (AID 2283096).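 Note: cells read one day after compound addition; hits may be either gain or loss of signal compared with DMSO.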 The conditions noted are these: primary human HUVEC with PBMC. Put shortly:
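Human umbilical vein endothelial cells co-cultured with PBMC, read 24 h after compound dosing. Total protein measured by sulforhodamine B staining (0.1% SRB after 10% TCA fixation, absorbance 560 nm); bidirectional fit versus DMSO baseline.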

The source made the active and inactive calls. Rule for the calls: active = hit-call score of the fitted dose curve at least 0.9, where 1 is the maximum; inactive = score below 0.9.

Chain of E-selectin (Homo sapiens) (P16581 whole entry, looked up): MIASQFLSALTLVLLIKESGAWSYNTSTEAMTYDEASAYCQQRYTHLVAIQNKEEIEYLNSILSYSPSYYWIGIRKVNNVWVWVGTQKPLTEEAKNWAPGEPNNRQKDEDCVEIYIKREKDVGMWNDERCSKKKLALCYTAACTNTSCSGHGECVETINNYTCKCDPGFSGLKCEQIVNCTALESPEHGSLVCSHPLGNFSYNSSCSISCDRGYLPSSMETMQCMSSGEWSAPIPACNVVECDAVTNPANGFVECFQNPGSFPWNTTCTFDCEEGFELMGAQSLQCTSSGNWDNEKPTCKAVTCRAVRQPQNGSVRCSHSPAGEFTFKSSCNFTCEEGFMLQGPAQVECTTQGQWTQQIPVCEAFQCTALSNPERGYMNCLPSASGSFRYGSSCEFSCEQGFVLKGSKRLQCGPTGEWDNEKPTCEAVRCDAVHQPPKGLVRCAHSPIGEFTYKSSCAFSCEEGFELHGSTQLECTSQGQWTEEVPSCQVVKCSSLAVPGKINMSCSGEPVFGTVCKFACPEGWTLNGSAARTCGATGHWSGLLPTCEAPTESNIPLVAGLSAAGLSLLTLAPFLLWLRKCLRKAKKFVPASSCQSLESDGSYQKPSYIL

For `CN(C)CCCN(C)CCCN(C)C`, the outcome with CD38, CD38 (gene 952) is “inactive”; with CD40, CD40 (gene 958), “inactive”; in the assay with CD69, CD69 (gene 969), “inactive”; in [1], “inactive”; in [2] it was “inactive”; in assay [3], “inactive”. Moreover, the outcome in assay [4], in assay [5] and in assay [6] was inactive.
Take `O=C(NS(=O)(=O)/C=C/c1cccs1)c1ccc(F)cc1Br`: the outcome is “inactive” in the assay with CD38, CD38 (gene 952); “inactive” with CD69, CD69 (gene 969); “inactive” in assay [1]; “inactive” in [2]; “inactive” in assay [3]; “inactive” in assay [4]. For the same compound, the outcome in assay [5] was inactive. In addition, the AC50 was 3.97 µM (active) with CD40, CD40 (gene 958) and 3.54 µM (active) in [6].
As to `CCCCCCC(C=O)=Cc1ccccc1`, the AC50 was 33.4 µM (active) with CD38, CD38 (gene 952); 32 µM (active) in the assay with CD40, CD40 (gene 958); 31 µM (active) with CD69, CD69 (gene 969); 32 µM (active) in assay [1]; 34.4 µM (active) in [2]; 31.5 µM (active) in assay [3]. Also, the AC50 is 31 µM (active) in assay [4], 29.8 µM (active) in [5] and 34.9 µM (active) in assay [6].
As to `CN(C)C(=O)NC1(c2ccccc2)CCN(CCC[C@]2(c3ccc(Cl)c(Cl)c3)CCCN(C(=O)c3ccccc3)C2)CC1`, the outcome with CD38, CD38 (gene 952) was “inactive”; with CD40, CD40 (gene 958), “inactive”; with CD69, CD69 (gene 969) it was “inactive”; in assay [1] it was “inactive”; in assay [2] it was “inactive”; in assay [3], “inactive”. Moreover, in assay [5], the result was inactive. In addition, the AC50 in [4] was 7.62 µM (active); in assay [6], 7.39 µM (active).
As to `NC1CCCCC1`, the outcome is “inactive” with CD38, CD38 (gene 952); “inactive” with CD40, CD40 (gene 958); “inactive” with CD69, CD69 (gene 969); “inactive” in assay [1]; “inactive” in assay [2]; “inactive” in assay [3]. The outcome in [4], in assay [5], in [6] and in assay [7] was inactive.
In the case of `O=C1NC(=O)C(c2ccccc2)(c2ccccc2)N1`, the outcome in the assay with CD38, CD38 (gene 952) was “inactive”; with CD40, CD40 (gene 958) it was “inactive”; in the assay with CD69, CD69 (gene 969), “inactive”; in assay [1], “inactive”; in assay [2], “inactive”; in assay [3] it was “inactive”. Further, the outcome in assay [4], in [5] and in assay [6] was inactive.
`CCCCCCCCCC[N+](C)(C)[O-]`: the outcome in the assay with CD38, CD38 (gene 952) was “inactive”; with CD40, CD40 (gene 958) it was “inactive”; with CD69, CD69 (gene 969), “inactive”; in assay [1], “inactive”; in assay [2] it was “inactive”; in assay [3] it was “inactive”. Besides, the outcome in assay [4], in [5], in assay [6] and in [7] was inactive.
As for `CC(=O)[C@@]1(O)CC[C@H]2[C@@H]3CCC4=CC(=O)CC[C@]4(C)[C@H]3CC[C@@]21C`, the outcome is “inactive” with CD38, CD38 (gene 952); “inactive” with CD40, CD40 (gene 958); “inactive” with CD69, CD69 (gene 969); “inactive” in [1]; “inactive” in assay [2]; “inactive” in assay [3]. Besides, the outcome in [4], in [5] and in [6] was inactive.
For the compound `CCCC[C@H]1CN(CC2CCOCC2)C(=O)OC12CCN(C1(C)CCN(C(=O)c3c(C)ncnc3C)CC1)CC2`, the outcome in the assay with CD38, CD38 (gene 952) is “inactive”; in the assay with CD40, CD40 (gene 958), “inactive”; in the assay with CD69, CD69 (gene 969), “inactive”; in assay [1] it was “inactive”; in [2], “inactive”; in assay [3] it was “inactive”. The result in assay [4], in assay [5] and in assay [6] was inactive.
With `C/C=C/C=C/C(=O)O`, the outcome was “inactive” with CD38, CD38 (gene 952); “inactive” with CD40, CD40 (gene 958); “inactive” with CD69, CD69 (gene 969); “inactive” in assay [1]; “inactive” in [2]; “inactive” in assay [3]. In addition, the outcome in [4], in [5] and in assay [6] was inactive.
Consider `CO[C@@H]1COCC[C@@H]1N[C@@H]1CC[C@@](C(=O)N2CCc3ncc(C(F)(F)F)cc3C2)(C(C)C)C1`, for which the outcome with CD38, CD38 (gene 952) was “inactive”; with CD40, CD40 (gene 958), “inactive”; with CD69, CD69 (gene 969), “inactive”; in assay [1], “inactive”; in assay [2], “inactive”; in [3], “inactive”. The result in [4], in assay [5] and in assay [6] was inactive.
On to `COC(=O)CCC(=O)OC`, for which the outcome is “inactive” with CD38, CD38 (gene 952); “inactive” with CD40, CD40 (gene 958); “inactive” in the assay with CD69, CD69 (gene 969); “inactive” in [1]; “inactive” in [2]; “inactive” in assay [3]. Besides, the result in assay [4], in [5], in [6] and in assay [7] was inactive.
In the case of `Cc1cc(Cc2ccc(N)c(C)c2)ccc1N`, the outcome was “inactive” with CD38, CD38 (gene 952); “inactive” in the assay with CD40, CD40 (gene 958); “inactive” with CD69, CD69 (gene 969); “inactive” in [1]; “inactive” in assay [3]; “inactive” in assay [4]. Further, the outcome in assay [5] and in assay [6] was inactive. In [2], the AC50 is 5.1 µM (active).
With `CC1(C)C(=O)NC(=O)N1CO`, the outcome with CD38, CD38 (gene 952) was “inactive”; in the assay with CD40, CD40 (gene 958), “inactive”; in the assay with CD69, CD69 (gene 969) it was “inactive”; in [1], “inactive”; in assay [2], “inactive”; in assay [3] it was “inactive”. Moreover, the outcome in [4], in assay [5] and in assay [6] was inactive.
For `CC(COCC(C)OC(=O)c1ccccc1)OC(=O)c1ccccc1` (centres undefined), the outcome with CD38, CD38 (gene 952) is “inactive”; in the assay with CD40, CD40 (gene 958), “inactive”; with CD69, CD69 (gene 969) it was “inactive”; in assay [1], “inactive”; in assay [2], “inactive”; in assay [3], “inactive”. Further, the outcome in assay [4], in [5], in assay [6] and in assay [7] was inactive.
For the compound `CC(=O)OCC(COC(C)=O)OC(C)=O`, the outcome in the assay with CD38, CD38 (gene 952) is “inactive”; with CD40, CD40 (gene 958), “inactive”; with CD69, CD69 (gene 969), “inactive”; in assay [1], “inactive”; in assay [2], “inactive”; in assay [3], “inactive”. Also, the result in assay [4], in [5], in [6] and in assay [7] was inactive.
Consider `COc1ccc(C(=O)Nc2nc3ccccc3c(NCc3ccccc3)c2C#N)cc1`, for which the outcome with CD38, CD38 (gene 952) is “inactive”; in the assay with CD40, CD40 (gene 958), “inactive”; with CD69, CD69 (gene 969), “inactive”; in assay [1], “inactive”; in [2], “inactive”; in [3], “inactive”. Besides, the outcome in assay [4] and in assay [5] was inactive. For the same compound, in assay [6], the AC50 is 6.22 µM (active).
Take `O=[Si]=O`: the outcome in the assay with CD38, CD38 (gene 952) is “inactive”; with CD40, CD40 (gene 958) it was “inactive”; in the assay with CD69, CD69 (gene 969), “inactive”; in assay [1] it was “inactive”; in assay [2] it was “inactive”; in [3], “inactive”. Besides, the result in assay [4], in assay [5] and in assay [6] was inactive.
Consider `CC(C)COC(=O)CCCCC(=O)OCC(C)C`, for which the outcome with CD38, CD38 (gene 952) was “inactive”; in the assay with CD40, CD40 (gene 958), “inactive”; in the assay with CD69, CD69 (gene 969), “inactive”; in assay [1], “inactive”; in assay [2], “inactive”; in assay [3], “inactive”. Further, the outcome in assay [4], in assay [5] and in [6] was inactive.
In the case of `C#CC(O)C(CC)CCCC` (centres undefined), the outcome was “inactive” with CD38, CD38 (gene 952); “inactive” with CD40, CD40 (gene 958); “inactive” with CD69, CD69 (gene 969); “inactive” in [1]; “inactive” in assay [2]; “inactive” in assay [3]. The outcome in [4], in assay [5] and in [6] was inactive.
With `CCCCCCCCCCCCCCCCO`, the outcome in the assay with CD38, CD38 (gene 952) is “inactive”; with CD40, CD40 (gene 958) it was “inactive”; in the assay with CD69, CD69 (gene 969) it was “inactive”; in assay [1], “inactive”; in [2] it was “inactive”; in [3], “inactive”. Besides, the result in [4], in [5] and in assay [6] was inactive.
